Assay results as given in PubChem BioAssay AID1700 (The Scripps Research Institute Molecular Screening Center, 2009).
Hit rate of the full screen: of about 290,000 compounds, about 670 (0.23%) were called active. This excerpt belongs to a sample that is enriched for actives. A number with no mark means an inactive call.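 Rule for the calls: active = inhibition above a per-plate limit of that plate's mean compound inhibition plus 3 SD (cut at about 60% in these data); inactive = the rest.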

Assay: suppression of KLF5 promoter-driven luciferase – DLD-1 cells, luminescence, primary screen (AID 1700);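 note: 0% = DMSO wells and 100% = LY294002 at 200 µM; higher means less KLF5 promoter-driven luciferase light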
Settings: DLD-1 KLF5 promoter-luciferase reporter, at 5 µM, active compounds read high

In order of falling inhibition:
1. O=C(NCC1CCCO1)c1cc2c([nH]c3ccccc32)c(-c2ccc(F)cc2)n1 (stereo unspecified)  12.1%
2. COCC(=O)N=Nc1c(O)[nH]c2ccccc12  6.53%
3. CCOc1ccc(C2C3=C(CCCC3=O)N(CC(=O)O)C3=C2C(=O)CCC3)cc1  0.17%
4. O=C(c1ccc(F)cc1)N1CCCC(C(=O)N2CCCCC2)C1 (stereo unspecified)  -2.28%
5. CCn1c(=S)sc2c(=O)n(CC(=O)Nc3cccc(Br)c3)c(C)nc21  -3.48%
6. CCOC(=O)C(C)Sc1nc2ccccc2c(=O)n1CC1CCCCC1 (stereo unspecified)  -3.75%
7. Cc1ccc(C(=O)N2CC(=O)Nc3ccc(F)cc3C2c2ccc(F)cc2)cc1 (stereo unspecified)  -4.39%
8. COc1ccc(NC(=O)C(C)N2c3cccc4cccc(c34)S2(=O)=O)c(OC)c1 (stereo unspecified)  -5.03%
9. CCCC(C(=O)n1nc(C)cc1C)C(NS(=O)(=O)c1ccc(C)cc1)c1ccccc1 (stereo unspecified)  -5.65%
10. COc1cc(/C=N/NC(=O)c2ccc(N3CCCC3=O)cc2)ccc1O  -6.57%
11. Cc1ccccc1N1CCN(S(=O)(=O)c2ccc3ccccc3c2)CC1  -6.9%
12. CC[C@]1(c2ccccc2OC)C(=O)N(C(=O)OC)N1C(=O)OC  -7.14%
13. COc1ccc(N2CCN(S(=O)(=O)CCNC(=O)C34CC5CC(CC(C5)C3)C4)CC2)cc1  -7.42%
14. CCn1c(SCC(=O)NC2CC2)nnc1-c1ccncc1  -7.99%
15. O=C(NCc1ccccc1)C(c1ccccc1)N(C(=O)c1csnn1)c1ccc(F)cc1 (stereo unspecified)  -8.26%
16. CSc1ccc(/C=N\NC(=O)COc2ccc(Cl)cc2Br)cc1  -9.23%
17. COc1ccc(N=Cc2c(O)[nH]c3ccccc23)cc1OC  -9.79%
18. Cc1ccc(CNC(=O)CCS(=O)(=O)c2ccc3c(c2)CC(C)N3C(=O)C2CC2)o1 (stereo unspecified)  -9.9%
19. C=CCc1ccccc1OCC(=O)N/N=C/c1ccccc1OCC  -10.7%
20. Cc1ccc(CN(CC(=O)NCC2CCCO2)S(=O)(=O)c2ccc(C)cc2)cc1 (stereo unspecified)  -11%
21. COc1ccc(Nc2cc(Cl)ccc2C(=O)O)cn1  -11.6%
22. O=C(O)CC/C(=C\c1cc2c(cc1Br)OCO2)c1nc2ccccc2s1  -12.1%
23. CCCCC[C@H]1CN(C2CCCCC2)C(=O)[C@@H]1CC(=O)NCc1ccc(OC)cc1  -12.3%
24. Clc1ccc(N/N=C/c2cccs2)nn1  -13.3%
25. CCn1c(SCC(=O)Nc2nccs2)nnc1-c1ccco1  -15.7%
26. CCN1C(=O)/C(=C2/Sc3ccc(OC)cc3N2C)SC1=Nc1ccc(C)cc1  -15.8%
27. Cn1nccc1C(=O)NC1CCCc2c1cnn2-c1ccccc1F (stereo unspecified)  -17%
28. Cc1ccc(S(=O)(=O)N2CCN(C(=O)CSc3cc(C)ccc3C)CC2)c(C)c1  -17.8%
29. Cc1ccc(S(=O)(=O)N(Cc2ccccc2)c2ccccn2)cc1[N+](=O)[O-]  -20.6%
30. COc1ccc(/C=N/NC(=O)c2ccccc2)cc1OS(=O)(=O)c1ccccc1  -22.4%
31. O=c1c2ccccc2nc2n1C1(CCCCC1)Cc1ccccc1-2  -22.6%
32. COc1cc(/C=N/Nc2nn3cnnc3c3ccccc23)cc(OC)c1OC  -22.6%
33. Cc1cccc(NC(=O)CSCC(=O)Nc2nnc(C3CC3)s2)c1  -22.8%
34. COc1ccccc1N1CCC(N2CCN(CC(C)(C)C)C(CCO)C2)CC1 (stereo unspecified)  -23.1%
35. CCOc1cc(/C=C2\C(=N)N3N=C(C)SC3=NC2=O)ccc1OCCOc1ccccc1  -24.1%
36. CC(=O)NCC(=O)NC1CCCc2c1cnn2-c1ccccc1F (stereo unspecified)  -24.6%
37. COc1ccc(NC(=O)c2cc(-c3ccc(C)cc3)on2)cc1  -28.2%
38. Cc1ccc(OC(=O)c2cncc(Br)c2)c(C)c1  -28.5%
39. N#CCSc1nc(-c2ccccc2)nc2ccc(F)cc12  -32.8%
40. CCOc1ccc(S(=O)(=O)Nc2ccc(OC)nc2)cc1  -32.8%
41. NC(=O)c1ccc(Nc2ccc3nonc3c2[N+](=O)[O-])cc1  -33%
42. O=C(CCNC(=O)C1CCN(S(=O)(=O)c2ccccc2)CC1)NC1CC1  -34.7%
43. COc1ccc(C(=O)Nc2ccc(NC(=O)C(C)C)nc2)cc1  -35%
44. Cc1ccc(C(=O)NCCc2nnc(SCC(=O)Nc3cccc(C(=O)O)c3)n2C)cc1  -36.2%
45. CN(c1ccccc1)S(=O)(=O)c1ccc2[nH]c(=O)[nH]c2c1  -38.8%
46. CCOC(=O)c1ccc(NC(=O)Cc2cccs2)cc1  -60.6%
47. Cc1cc(N)n2nc(-c3ccc(C(C)(C)C)cc3)cc2n1  -77.7%
48. Cc1csc(NC(=O)CSc2nnc(-c3cccnc3)o2)n1  -90.3%
49. COc1cccc(/C=N/Nc2ccc(Cl)nn2)c1  -91.5%
50. C/C(=N\Nc1nncc2ccccc12)c1ccc(Cl)c([N+](=O)[O-])c1  -127%
51. Nc1ccc(-c2nnc(-c3ccccc3)o2)cc1  -131%

In the case of CN(c1ccc2nc3ccccc3c(=O)n2n1)C1CCCCC1, the inhibition is reported as 90.6% (active).
In the case of Cn1nccc1C(=O)NC1CCCc2c1cnn2-c1ccc(F)cc1F (stereo unspecified), the inhibition is reported as 64.7% (active).
With Oc1cccc(/C=N/Nc2ccc(Cl)nn2)c1O the inhibition was 84.3% (active).
In the case of CCn1c(SCC(=O)Nc2nccs2)nnc1-c1ccncc1, the inhibition is reported as 102% (active).
With COc1ccc(C(=O)Nc2ccccc2C(=O)N/N=C/c2ccc(O)c(OC)c2)cc1 the inhibition was 99.4% (active).
For COc1ccc(NC(=O)/C(Cl)=C(/Cl)S(=O)Cc2ccc(C)cc2)cn1 (stereo unspecified), the inhibition was 89% (active).
With COc1ccc(CS(=O)/C(Cl)=C(/Cl)C(=O)Nc2ccc(OC)nc2)cc1 (stereo unspecified) the inhibition was 100% (active).
With CN(CCO)c1ccc(/C=N/Nc2nncc3ccccc23)cc1 the inhibition was 68.3% (active).
In the case of Cc1ccc(/C=N/NC(=O)COc2ccccc2-c2ccccc2)cc1, the inhibition is reported as 77.9% (active).
In the case of COc1cc(N=Cc2c(O)[nH]c3ccccc23)cc(OC)c1OC, the inhibition is reported as 66.8% (active).
